# Source: PubChem
# This excerpt belongs to a sample that is enriched for hits.
# mHTT-CaM PPI inh = mutant huntingtin-calmodulin interaction inhibitors – biochemical, AlphaScreen, primary screen. P42858. AlphaScreen His-mHTT/GST-CaM binding, luminescence. inhibition, % at 15 µM. actives 3.6% (n = 190,000)
# Pf apPOL block = Pf-apPOL inhibitors, biochemical, fluorescence. Plasmodium falciparum apicoplast DNA polymerase (apPOL). Recombinant Pf-apPOL, molecular beacon fluorescence, 1.5 h. inhibition, % at 10 µM. actives 0.25% (n = 210,000). AID 1794808, 2022
# A number is an active result; 0 = inactive; - = no result shown. Rule as the data show it: active = inhibition above about 50%; inactive = the rest.
SMILES,mHTT-CaM PPI inh,Pf apPOL block
Cc1ccc(-c2nnc(-c3cccnc3N3CCC(C)CC3)o2)cc1,0,0
Cc1ccc2nc(C(=O)NCCN3CCCCCC3)cn2c1,50,0
O=C(NCCCN1CCN(c2ccccc2F)CC1)c1csc2c1CCCC2,0,0
Cc1nnc2ccc(-c3noc(-c4cccc(Cl)c4)n3)cn12,0,0
CCCOc1ccc(C(=O)Nc2ccccc2C)cc1,0,90.0
O=C(NCc1ccccn1)c1ncn[nH]1,0,0
C=CCOc1c(Cl)cc(/C=C2\C(=O)ON=C2C)cc1OC,0,0
Cc1ccc(-c2nccn3cc(C(=O)NCC4CC4)nc23)cc1,0,0
CCCCOc1cccc(NC(=O)CSc2cccc3cccnc23)c1,0,0
COc1ccccc1C(=O)Nc1ccc2oc(-c3ccccc3C)nc2c1,0,0
Cc1cc(N)c(-n2cc3c(c2-c2ccccc2)c(=O)n(C)c(=O)n3C)cc1C,0,82
O=C1CCCC(=O)N1c1ccc(N2CCc3ccccc3C2)c([N+](=O)[O-])c1,0,0
COc1ccc(-n2cc(-c3ccccc3)c3c(NCC(C)O)ncnc32)cc1 (centres undefined),0,0
Cc1cc(C)c(S(=O)(=O)N2CCCC(C)(C(=O)NCc3cccc(F)c3)C2)c(C)c1 (centres undefined),0,0
COc1cccc(CC(=O)N2CCC3(CC2)Nc2cc(OC)ccc2-n2cccc23)c1,91.7,0
Cc1ccc(C)c(OCC(=O)Nc2ccccc2F)c1,0,0
CN1C(=O)C2CCCCN2c2ccc(C(=O)N3CCc4ccccc4C3)cc21 (centres undefined),0,0
CCCn1c(C(=O)NN2CCCC2=O)cc2c(=O)n(C)c(=O)n(C)c21,0,0
CCNC(=O)C1Cc2ccccc2N2CCN(c3cc(Cl)ccc3OC)CC12 (centres undefined),0,0
O=C(Nc1nc2c(s1)CN(C(=O)Cc1cccs1)CC2)c1cnccn1,0,0
O=C(Nc1cccc2cccnc12)c1ccc(Cl)cc1Cl,0,0
O=C(NC1CC1)c1cccc(OCC2CCCN(C(=O)c3cccc(Cl)c3)C2)c1 (centres undefined),0,0
O=C(Nc1ccc(Cl)cc1F)c1cc(S(=O)(=O)NC2CCCC2)ccc1F,0,0
Oc1ccc(C=Nc2c(-c3ccco3)nc3ccc(Cl)cn23)cc1,52.0,0
COc1ccc(C=Nc2c(-c3ccco3)nc3ccccn23)cc1OC,0,0
SMILES,mHTT-CaM PPI inh,Pf apPOL block
CC1(C)CC(=O)C2=C(C1)N=C1c3ccccc3C(=O)C1C2c1ccc([N+](=O)[O-])cc1 (centres undefined),0,0
CN(C)CC1CN(C(=O)c2ccc3cc[nH]c3c2)CC12CCOCC2 (centres undefined),0,0
O=C1[C@H](Cc2ccccc2)NC/C=C\C[C@H](c2ccc(Cl)cc2)N1Cc1ccccc1,82,0
O=C(c1ccc(Br)c([N+](=O)[O-])c1)N(c1ccccn1)c1ccccn1,0,0
CCC(=O)N1CCc2c(c(COCc3ccc(C)cc3)nn2C)C1,0,0
Cc1ccccc1CN1C(=O)C(=O)c2ccccc21,0,0
COc1ccc(-n2cc(C(=O)N3CCN(c4ccccc4F)CC3)c3ccccc3c2=O)cc1,0,0
Cn1c(=O)c2c(nc(SCc3ccc([N+](=O)[O-])cc3)n2C)n(C)c1=O,0,0
Cc1ccc(Cl)cc1N1CCN(CCNC(=O)c2csc3c2CCCC3)CC1,0,0
c1nc(NCCN2CCOCC2)c2sc3nc(N4CCOCC4)c4c(c3c2n1)CCCC4,55,0
O=C(O)c1cccc2c1NC(c1ccc([N+](=O)[O-])cc1)C1CC=CC21 (centres undefined),66,0
COc1cccc(C2=NC(C)(C)NC(c3ccccc3O)C2)c1 (centres undefined),65,0
COc1ccc(NC(C)=O)cc1NC(=O)Cc1cn(Cc2ccccc2)c2ccccc12,83,0
COc1ccc(N2C(N)=C(C#N)C(c3ccc(F)cc3)C3=C2CC(C)(C)CC3=O)c(OC)c1 (centres undefined),0,0
CCCC1=NN(c2ccccc2)C(=O)/C1=C/c1ccc(OC)cc1OC,0,0
COc1ccc(OC)c2sc(N(CCCn3ccnc3)C(=O)Cc3ccccc3)nc12,67.7,0
O=C(CN1CCC2(CC1)N=C(c1cccc(Cl)c1)C(=O)N2)Nc1ccc2c(c1)OCO2,53,0
COc1ccccc1NC(=O)C1=C(C)Nc2nc3ccccc3n2C1c1cccnc1 (centres undefined),0,0
COCOCCn1cc(CN2CCS(=O)(=O)N(Cc3ccc(-c4ccc(C)cc4)cc3)C(C(C)C)C2=O)nn1 (centres undefined),0,0
COc1ccc([C@H]2C[C@@H](n3cc(-c4ccc(F)cc4)nn3)[C@H](O)CN2CC2CCCCC2)cc1,0,0
COc1ccc(NC(=O)C2CC2)c2ncccc12,0,0
Cc1ccc(NC(=O)Cn2ccc3sccc3c2=O)cc1C,0,0
CCn1cc2c3c(cccc31)CN(C(=O)c1ccc(F)cc1)CC2,0,0
Cn1c(CNC(=O)C2CCC2)nc2c1CN(S(=O)(=O)c1cccs1)CC2,0,0
O=[N+]([O-])c1ccc(Cc2ncccc2O)cc1,0,0
SMILES,mHTT-CaM PPI inh,Pf apPOL block
Cc1cccc(C)c1NC(=O)CN1CCC2(CC1)N=C(c1ccc(F)cc1)C(=O)N2,0,0
CC(=O)c1ccc(NC2=C(N3CCCC3)C(=O)c3ccccc3C2=O)cc1,86,0
Cc1nc(-c2ccc(F)cc2)sc1C(=O)N1CCC(CC(=O)NC2CCCC2)CC1,0,0
O=C1CC(c2ccccc2)CC2=C1C(c1ccc(C(F)(F)F)cc1)Nc1ccccc1N2 (centres undefined),86.0,0
COc1ccc(S(=O)(=O)Nc2ccccc2NS(=O)(=O)c2ccc(OC)cc2)cc1,0,0
CC(C)CC(=O)N1CCc2c(c(COCc3ccc(Cl)cc3)nn2C)C1,63,0
CN(Cc1ccccc1)C(=O)c1nc(C2CC2)nc2c1OCCO2,0,0
Cn1nc(-c2nc(-c3ccccc3)no2)c2c1CCN(C(=O)c1ccccc1)C2,52,0
COC(=O)C1CN(Cc2ccc(F)cc2)CCS(=O)(=O)N1Cc1cn(Cc2ccc(OC)cc2)nn1 (centres undefined),0,0
CCCCCC(=O)Nc1ncc2c(n1)CC(c1cc(OC)c(OC)c(OC)c1)CC2=O (centres undefined),0,81.7
N#Cc1c(-c2ccco2)cc(-c2ccco2)[nH]c1=O,-,92.7
CC(C)(Oc1ccc(Cl)cc1)C(=O)Nc1nnc(-c2ccsc2)o1,0,0
CCC1=NN(C(=O)c2ccc(Cl)cc2)C(O)(C(F)(F)F)C1 (centres undefined),0,94
COc1ccc(-c2csc(Nc3ccc(NC(C)=O)cc3)n2)cc1OC,0,0
C=CCc1ccccc1OCC(O)CN1CCN(c2ccc(F)cc2)CC1 (centres undefined),75,0
O=C(c1ccc(Cl)s1)N1CCC(Nc2cccnc2)C1 (centres undefined),0,0
COc1ccc(-c2csc(Nc3cc(C)ccn3)n2)cc1OC,0,0
O=C(c1cccc(F)c1)N1CCC(n2c(-c3ccco3)nc3cccnc32)C1 (centres undefined),0,0
COc1ccc(CNC(=O)C2CC(=O)N(CCc3c[nH]c4ccc(F)cc34)C2)cc1 (centres undefined),0,0
